Results: the supplement of paper PMC10849652
Targets with a hit are over-represented here; the source holds about 7,900 in all. About 0.6% of all pairs of compound and target were hits.

Compound: c1cn2cc(-c3ccc4cn[nH]c4c3)nc(Nc3ccc(N4CCOCC4)cc3)c2n1 [entospletinib]
Assay: log2 fold change, soluble protein after heating vs DMSO (PISA); higher = thermal stabilisation; K562 cells, 10 uM, 30 min; active = over 0.2 and 3.5 SD of the protein, either way, in both replicates (recomputed)
In short: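 Thermal stability values are relative to control samples and come from duplicates. They are expressed as log2 fold changes. For measurement, K562 cells (2×10^6 cells/mL) received 10 μM compound for 30 min, and aliquots were heated for 3 min over 48°C-58°C, pooled, and extracted at 4°C in PBS with 0.5% NP-40. Soluble protein, the supernatant after 21,000xg for 90 min, was quantified by TMTpro 16plex LC-MS/MS with equalised channel sums.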

UniProt Q9P016, sequence (Q9P016 whole entry, looked up): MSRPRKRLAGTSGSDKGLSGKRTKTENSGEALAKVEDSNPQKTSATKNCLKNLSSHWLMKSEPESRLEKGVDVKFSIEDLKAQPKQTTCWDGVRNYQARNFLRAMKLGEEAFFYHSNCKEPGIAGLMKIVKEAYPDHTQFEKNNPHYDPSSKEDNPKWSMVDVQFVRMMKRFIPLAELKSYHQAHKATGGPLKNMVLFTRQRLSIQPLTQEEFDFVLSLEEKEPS
UniProt Q9NYB0, sequence (Q9NYB0 whole entry, looked up): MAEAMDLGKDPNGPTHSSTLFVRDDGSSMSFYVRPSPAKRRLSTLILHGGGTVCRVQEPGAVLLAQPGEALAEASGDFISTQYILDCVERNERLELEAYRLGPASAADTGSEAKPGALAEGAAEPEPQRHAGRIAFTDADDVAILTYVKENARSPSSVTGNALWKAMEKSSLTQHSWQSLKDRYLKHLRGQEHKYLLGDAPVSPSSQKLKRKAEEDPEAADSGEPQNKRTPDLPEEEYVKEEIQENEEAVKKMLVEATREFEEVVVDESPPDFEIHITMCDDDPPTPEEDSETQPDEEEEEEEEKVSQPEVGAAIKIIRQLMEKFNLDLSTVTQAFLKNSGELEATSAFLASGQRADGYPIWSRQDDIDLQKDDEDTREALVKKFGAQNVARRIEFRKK
UniProt P51692, sequence (P51692 whole entry, looked up): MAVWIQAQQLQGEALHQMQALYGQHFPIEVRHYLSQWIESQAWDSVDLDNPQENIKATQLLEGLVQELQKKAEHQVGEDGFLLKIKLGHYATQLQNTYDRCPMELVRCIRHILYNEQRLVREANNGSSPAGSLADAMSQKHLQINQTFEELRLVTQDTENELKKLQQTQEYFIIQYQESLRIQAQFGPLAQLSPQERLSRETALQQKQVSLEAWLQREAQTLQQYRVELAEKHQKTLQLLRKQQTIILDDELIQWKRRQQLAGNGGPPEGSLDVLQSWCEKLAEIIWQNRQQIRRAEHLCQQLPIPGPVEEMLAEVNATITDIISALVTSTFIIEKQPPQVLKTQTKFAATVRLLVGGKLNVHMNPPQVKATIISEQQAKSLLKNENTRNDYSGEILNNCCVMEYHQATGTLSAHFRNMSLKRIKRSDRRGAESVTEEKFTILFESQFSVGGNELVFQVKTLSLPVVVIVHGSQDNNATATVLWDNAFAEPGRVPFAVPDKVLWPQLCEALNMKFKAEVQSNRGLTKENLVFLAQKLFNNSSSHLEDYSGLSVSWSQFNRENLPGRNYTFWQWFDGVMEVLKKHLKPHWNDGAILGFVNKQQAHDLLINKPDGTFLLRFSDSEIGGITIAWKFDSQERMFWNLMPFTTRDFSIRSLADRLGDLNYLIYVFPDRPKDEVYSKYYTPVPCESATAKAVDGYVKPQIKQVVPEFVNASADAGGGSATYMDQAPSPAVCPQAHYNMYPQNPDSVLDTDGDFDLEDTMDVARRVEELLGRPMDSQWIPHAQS
UniProt P40763, sequence (P40763 whole entry, looked up): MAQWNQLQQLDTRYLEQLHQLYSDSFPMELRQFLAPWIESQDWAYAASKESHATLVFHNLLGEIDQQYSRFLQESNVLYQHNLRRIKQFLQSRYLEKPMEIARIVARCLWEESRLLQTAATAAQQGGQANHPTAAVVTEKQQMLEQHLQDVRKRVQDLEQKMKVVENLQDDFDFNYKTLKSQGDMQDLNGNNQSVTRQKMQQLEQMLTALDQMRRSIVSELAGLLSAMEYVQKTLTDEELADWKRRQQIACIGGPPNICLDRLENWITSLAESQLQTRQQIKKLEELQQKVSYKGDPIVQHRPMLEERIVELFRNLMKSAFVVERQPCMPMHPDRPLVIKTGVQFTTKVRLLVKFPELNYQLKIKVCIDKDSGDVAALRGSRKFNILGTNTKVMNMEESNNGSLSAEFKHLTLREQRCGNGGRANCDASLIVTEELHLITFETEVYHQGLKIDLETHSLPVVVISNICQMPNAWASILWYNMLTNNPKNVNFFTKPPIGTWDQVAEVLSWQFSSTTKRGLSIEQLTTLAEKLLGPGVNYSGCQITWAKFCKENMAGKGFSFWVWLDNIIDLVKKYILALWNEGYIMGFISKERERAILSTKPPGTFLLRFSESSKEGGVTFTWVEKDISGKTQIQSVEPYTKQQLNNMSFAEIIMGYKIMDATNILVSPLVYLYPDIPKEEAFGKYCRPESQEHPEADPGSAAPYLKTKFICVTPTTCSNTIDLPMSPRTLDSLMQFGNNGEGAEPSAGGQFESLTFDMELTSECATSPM
UniProt Q05519, sequence (Q05519 whole entry, looked up): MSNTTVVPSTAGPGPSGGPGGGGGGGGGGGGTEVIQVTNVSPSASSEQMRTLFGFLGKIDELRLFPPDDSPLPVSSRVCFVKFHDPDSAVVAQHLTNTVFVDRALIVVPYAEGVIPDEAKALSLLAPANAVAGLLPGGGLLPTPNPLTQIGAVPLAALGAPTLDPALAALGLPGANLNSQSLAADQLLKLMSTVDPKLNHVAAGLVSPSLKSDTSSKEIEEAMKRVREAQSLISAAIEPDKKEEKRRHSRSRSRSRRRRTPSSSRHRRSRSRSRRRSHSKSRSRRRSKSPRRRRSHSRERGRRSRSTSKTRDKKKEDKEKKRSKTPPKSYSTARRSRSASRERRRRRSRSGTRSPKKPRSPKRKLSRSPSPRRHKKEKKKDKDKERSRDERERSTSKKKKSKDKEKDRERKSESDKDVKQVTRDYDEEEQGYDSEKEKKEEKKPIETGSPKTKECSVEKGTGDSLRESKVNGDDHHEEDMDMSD
UniProt Q9UKI8, sequence (Q9UKI8 whole entry, looked up): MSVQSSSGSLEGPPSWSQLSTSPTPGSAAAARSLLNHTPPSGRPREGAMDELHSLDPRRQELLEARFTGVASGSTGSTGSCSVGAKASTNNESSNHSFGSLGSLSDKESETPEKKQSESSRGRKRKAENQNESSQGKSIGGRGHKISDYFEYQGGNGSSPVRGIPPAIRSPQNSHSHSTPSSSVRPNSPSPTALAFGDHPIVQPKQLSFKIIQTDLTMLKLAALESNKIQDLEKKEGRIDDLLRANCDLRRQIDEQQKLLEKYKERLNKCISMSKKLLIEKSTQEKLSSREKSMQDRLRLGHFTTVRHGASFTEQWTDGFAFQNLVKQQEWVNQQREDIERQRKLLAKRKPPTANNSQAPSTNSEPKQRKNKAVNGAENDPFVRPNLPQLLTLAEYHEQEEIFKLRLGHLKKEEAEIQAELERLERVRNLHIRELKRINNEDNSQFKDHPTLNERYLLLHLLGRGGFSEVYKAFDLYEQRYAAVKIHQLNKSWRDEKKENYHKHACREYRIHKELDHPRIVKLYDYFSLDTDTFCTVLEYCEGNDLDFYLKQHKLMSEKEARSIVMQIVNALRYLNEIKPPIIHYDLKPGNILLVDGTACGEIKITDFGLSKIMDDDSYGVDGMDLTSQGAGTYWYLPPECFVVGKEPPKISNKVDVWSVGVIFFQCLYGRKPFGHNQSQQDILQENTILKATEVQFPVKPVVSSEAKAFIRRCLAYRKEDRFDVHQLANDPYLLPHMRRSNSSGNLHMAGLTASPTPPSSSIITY
UniProt Q8N357, sequence (Q8N357 whole entry, looked up): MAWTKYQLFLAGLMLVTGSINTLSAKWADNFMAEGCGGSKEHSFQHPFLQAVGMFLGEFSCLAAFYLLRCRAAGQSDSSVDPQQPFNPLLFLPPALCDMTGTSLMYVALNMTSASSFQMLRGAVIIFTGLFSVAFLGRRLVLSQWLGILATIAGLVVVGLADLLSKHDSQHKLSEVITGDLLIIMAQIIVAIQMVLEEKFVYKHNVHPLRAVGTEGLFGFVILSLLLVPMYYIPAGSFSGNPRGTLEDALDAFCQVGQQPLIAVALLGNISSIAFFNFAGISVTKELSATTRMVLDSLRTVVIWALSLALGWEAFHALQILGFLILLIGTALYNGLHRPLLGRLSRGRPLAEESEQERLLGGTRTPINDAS
UniProt P04183, sequence (P04183 whole entry, looked up): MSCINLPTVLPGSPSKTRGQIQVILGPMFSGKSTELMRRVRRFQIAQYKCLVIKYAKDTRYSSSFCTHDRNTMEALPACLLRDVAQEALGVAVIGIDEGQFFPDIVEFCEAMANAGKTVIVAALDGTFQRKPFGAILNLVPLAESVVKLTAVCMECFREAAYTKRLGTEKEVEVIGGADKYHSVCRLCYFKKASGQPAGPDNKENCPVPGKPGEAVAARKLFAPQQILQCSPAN
UniProt Q969G3, sequence (Q969G3 whole entry, looked up): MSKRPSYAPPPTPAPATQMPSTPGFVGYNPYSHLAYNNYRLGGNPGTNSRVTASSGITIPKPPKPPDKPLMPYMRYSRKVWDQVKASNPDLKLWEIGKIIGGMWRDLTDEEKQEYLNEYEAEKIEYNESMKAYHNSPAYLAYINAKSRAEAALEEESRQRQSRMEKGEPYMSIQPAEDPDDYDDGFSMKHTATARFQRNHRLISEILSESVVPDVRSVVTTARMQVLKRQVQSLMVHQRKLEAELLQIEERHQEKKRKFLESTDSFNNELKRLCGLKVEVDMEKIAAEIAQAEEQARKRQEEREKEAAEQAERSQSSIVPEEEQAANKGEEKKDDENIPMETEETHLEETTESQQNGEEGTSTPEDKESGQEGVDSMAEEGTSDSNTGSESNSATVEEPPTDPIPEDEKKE
UniProt Q658P3, sequence (Q658P3 whole entry, looked up): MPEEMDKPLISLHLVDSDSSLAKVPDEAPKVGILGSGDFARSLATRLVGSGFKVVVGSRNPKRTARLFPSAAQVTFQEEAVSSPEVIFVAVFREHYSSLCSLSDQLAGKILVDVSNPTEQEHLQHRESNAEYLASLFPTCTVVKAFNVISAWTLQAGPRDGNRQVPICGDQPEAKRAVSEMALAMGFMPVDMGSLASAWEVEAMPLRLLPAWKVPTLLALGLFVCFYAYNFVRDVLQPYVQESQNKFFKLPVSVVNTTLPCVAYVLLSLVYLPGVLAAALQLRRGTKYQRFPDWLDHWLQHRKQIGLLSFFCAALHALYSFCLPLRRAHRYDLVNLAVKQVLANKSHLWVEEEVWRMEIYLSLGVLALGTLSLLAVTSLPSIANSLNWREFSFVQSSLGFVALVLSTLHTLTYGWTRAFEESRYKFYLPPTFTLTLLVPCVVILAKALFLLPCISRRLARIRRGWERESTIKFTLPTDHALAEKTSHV

log2 fold change, inactive:
SLC25A4 (UniProt P12235) -0.009, TIPRL (UniProt O75663) 0.018, THYN1 (UniProt Q9P016) 0.011, SMIM20 isoform 2 (UniProt Q8N5G0) 0.008, SPART (UniProt Q8N0X7) -0.005, SNRNP27 (UniProt Q8WVK2) 0.025, SNRPD3 (UniProt P62318) 0.01, SMARCE1 (UniProt Q969G3) -0.117, SSBP4 (UniProt Q9BWG4) 0.119, TFRC (UniProt P02786) 0.022, STEAP3 isoform 2 (UniProt Q658P3) -0.038, SUN1 isoform 9 (UniProt O94901) -0.064, TBK1 (UniProt Q9UHD2) 0.108, STAT3 (UniProt P40763) 0.026, SQSTM1 (UniProt Q13501) 0.02, TBC1D24 (UniProt Q9ULP9) 0.004, SUPT5H (UniProt O00267) 0.031, SNX11 (UniProt Q9Y5W9) 0.135, STXBP5 (UniProt Q5T5C0) 0.01, SRPRA (UniProt P08240) -0.052, SPIRE1 (UniProt Q08AE8) -0.085, SRSF11 (UniProt Q05519) 0, SMG1 (UniProt Q96Q15) -0.004, TLK1 (UniProt Q9UKI8) 0.001, TERF2IP (UniProt Q9NYB0) -0.026, SLC35F6 (UniProt Q8N357) -0.011, STRN (UniProt O43815) 0.03, TK1 (UniProt P04183) -0.012, STAT5B (UniProt P51692) -0.053, SLC7A6OS (UniProt Q96CW6) 0.052, STK26 (UniProt Q9P289) -0.022, SYF2 (UniProt O95926) 0.143, SNX5 (UniProt Q9Y5X3) -0.002, SYNE2 isoform 2 (UniProt Q8WXH0) -0.069, SNX12 isoform 1 (UniProt Q9UMY4) -0.005
